Screen size: about 69,000 compounds; about 8,600 (12%) showed an effect of 50% or more. The entries come from a sample that favours strong results as a whole.

The subject of this assay is Plasmodium berghei. Nature of the assay: Screen against P. berghei liver stage (PbLuc), transformed with Luciferase, at 10uM. The format is functional, HepG2. As to conditions: tested at 10 uM.
For the compound `CNc1nc(CNC(=O)Nc2cccc(CC(F)(F)F)c2)cs1`, the INHIBITION was 7.5%. For the compound `Fc1cccc2[nH]c(CN3CCn4c(nnc4C4CC4)C3)nc12`, the INHIBITION is -33.5%. With `COC1CCN(c2ccc(F)cc2CN(C)C(C)C(N)=O)CC1` (configuration not stated), the INHIBITION was 7.3%. Consider `CCc1nc(CN2CCCC(Cn3nc(C)nc3C)C2)no1` (configuration not stated), for which the INHIBITION worked out at 33.3%. Take `Cc1ccc2cccc(S(=O)(=O)N(C)CC3CCN(C)C3)c2n1` (configuration not stated): the INHIBITION is listed as 16%.

For `N#Cc1ccccc1CN1CCC(CN2CCOCC2)C1` (configuration not stated), the INHIBITION amounted to -19.8%.

For `Cc1occc1C(=O)N1Cc2nccn2CC(CN2CCCC2)C1` (configuration not stated), the INHIBITION worked out at 31.2%.

In the case of `CS(=O)(=O)NCc1nnc2n1CCN(Cc1cccnc1)C2`, the INHIBITION is on record as 45.1%. The result for `Cc1nn(C)cc1C(=O)Nc1cccc(CN2CCC(CO)CC2)c1` reads 44.2%; that for `CCn1ncc2c1CN(C(=O)Cc1cccs1)CC2COC` (configuration not stated), -27.9%. `O=C(c1cccs1)N1CCC(O)(CN2CCc3ccccc3C2)C1` (configuration not stated): the INHIBITION was 37.5%. Regarding `Cc1nnc(N2C[C@H](Oc3ccccn3)[C@H]3OCCC[C@H]32)s1`, the INHIBITION turned out to be -10.3%. Regarding `CCC(=O)N1CCC(Cc2ccccc2-c2ccccc2F)(C(N)=O)C1` (configuration not stated), the INHIBITION came out at 29.2%. Regarding `COc1cccc(CC(=O)N2CCCC2c2nc(C)c(C)c(O)n2)c1` (configuration not stated), the INHIBITION amounted to 50.8%. For the compound `CCc1ccc(NC(=O)CC2Cn3ncnc3NC2=O)cc1` (configuration not stated), the INHIBITION is -4.76%. On to `Cc1nnc(C(C)Nc2cccc(COCCc3ccccc3)c2)o1` (configuration not stated), for which the INHIBITION is 19.7%. Turning to `Cc1nc(-c2ccsc2)ccc1C(=O)N(C)CC1CC1`, the INHIBITION is recorded as 27.7%. Turning to `CCS(=O)(=O)N1CCOC2(CCCN(c3cnccn3)C2)C1` (configuration not stated), the INHIBITION is listed as -7.59%. The same measure for `CC1c2ncc(CNC(=O)C3CC3)n2CCN1Cc1nccs1` (configuration not stated): -4.32%; for `c1ccc(COCCN2CCc3[nH]cnc3C2c2ccoc2)cc1` (configuration not stated): 9.63%. For `Cc1ccsc1C(=O)N1CC[C@@H](N(C)C)[C@@H]1Cc1cnn(C)c1`, the INHIBITION came out at 36.9%. With `CC(C)NC(=O)Nc1ccc(CS(=O)(=O)C(C)(C)C)cc1`, the INHIBITION was found to be -8.69%. As for `CN(CCOCC1CC1)C(=O)Nc1ccc([S+](C)[O-])c(F)c1` (configuration not stated), the INHIBITION is given as 41.3%. The result for `OC1(c2ccc(F)cc2)CCN(Cc2ccccc2N2CCCC2)CC1` reads 43.4%; that for `O=C1C(N2CC[C@@H](O)C2)CCCN1Cc1cccc(C(F)(F)F)c1` (some centres not stated), 77.8%. With `Cc1cnc(CNc2ccccc2CN(C)C(=O)c2cccs2)o1`, the INHIBITION was 55.6%. In the case of `COc1nn(C)c2c1CCCN(C(=O)c1cnccn1)C2`, the INHIBITION is on record as 18.6%. The same measure for `COc1ccc(CNC(=O)c2ccc(=O)n(C)c2)cc1C`: 11.8%. The same measure for `CC(C)CN1CCc2[nH]cnc2C12CCN(C(=O)c1ccccn1)CC2`: 55%. For `Cc1nnc(C2Cc3ccccc3CN2Cc2nc(C(C)C)no2)o1` (configuration not stated), the INHIBITION is -10.1%. Regarding `COCCN1CCC2(CC1)CN(C(=O)Cc1cccnc1)CCO2`, the INHIBITION turned out to be 14.9%.

As to `COCCNC(=O)C1CN(Cc2nccs2)Cc2ccnn2C1` (configuration not stated), the INHIBITION is recorded as 29.9%. Regarding `CN1C[C@H](O)[C@]2(CCN(C(=O)COc3ccccc3)C2)S1(=O)=O`, the INHIBITION was determined as 9.36%. On to `CC(=O)Nc1nc(C(=O)N2CCCC2c2noc(C3CC3)n2)cs1` (configuration not stated), for which the INHIBITION is reported as 2.3%. The same measure for `Cc1ccc(CNC(=O)c2nc3c(n2C)CCN(c2ncccn2)C3)o1`: 48.4%; for `COc1cc2c(cc1OC)CN(C(=O)NCC1CCCO1)CC2` (configuration not stated): 18.9%. For the compound `FC(F)(F)Cn1cc(NCc2cscn2)cn1`, the INHIBITION amounted to 62%. For `Cc1cnn(CC2CN(Cc3nc(C)c4ccccc4n3)CCO2)c1` (configuration not stated), the INHIBITION was 35.3%. Regarding `COC(=O)N1CCC(Nc2ccc(Cl)c(C#N)n2)CC1`, the INHIBITION is reported as 8.12%. As for `Cc1cc(C)n(C2CN(CC(=O)N(C)Cc3ccsc3)C2)n1`, the INHIBITION was 75.7%.

`OCCN1CCC2(CCc3cc(-c4ccoc4)ccc32)CC1`: the INHIBITION is 28.2%. As for `Cc1cccnc1NC(=O)NCc1ccc(N2CCNC(=O)C2)cc1`, the INHIBITION is recorded as 21.7%. Consider `OC1CCN(C2CCN(Cc3cccc(Cn4cccn4)c3)CC2)CC1`, for which the INHIBITION is listed as 24.9%. For the compound `CO[C@@H]1CCC[C@@H](NC(=O)c2cccc(F)c2)[C@H]1O`, the INHIBITION was 28.2%. On to `Cn1cc(-c2ncc3c(c2C(=O)O)CCN(Cc2ccccn2)C3)cn1`, for which the INHIBITION was 29.4%. The same measure for `CNc1cc(C(=O)NCCC2=CSC3=NCCCN23)ccn1`: 50.3%. Turning to `COc1c(C(=O)NC(C)Cc2ccccc2Cl)c(C)nn1C` (configuration not stated), the INHIBITION is recorded as 17.5%. The result for `COc1ccc(CN2CCC3(CC(=O)N(c4cccc(F)c4)C3)C2)cc1` (configuration not stated) reads 21.1%. The same measure for `O=C(c1cncc(F)c1)N1CCC(c2ncc[nH]2)CC1`: 31.2%; for `O=C(Cc1cccc(F)c1)N1C[C@H]2CN(Cc3cccnc3)C[C@H]2C1`: 0.112%. Turning to `Cc1cc(C)nc(N2CCCC(C)(c3[nH]ncc3C(=O)N(C)C)C2)n1` (configuration not stated), the INHIBITION is 53.1%. For `CCCS(=O)(=O)N1CCC(Oc2ccc(C#N)cc2)CC1`, the INHIBITION was 25.8%. As for `O=c1cc(CN2CCCC2)nc2n1CCCN(Cc1ccoc1)C2`, the INHIBITION is recorded as -19.5%.

On to `CCC(C(=O)NCC1=CCCN(C)C1)c1ccccc1` (configuration not stated), for which the INHIBITION is on record as 0.348%.

On to `Cc1ccc(C(=O)NCC2(O)CCOCC2)cc1F`, for which the INHIBITION is 48.4%.

With `Cc1c(CN2Cc3nccn3CC2c2ccccc2)cnn1C` (configuration not stated), the INHIBITION is listed as 14.435%. Consider `Cc1cccc(C(=O)N2C[C@@H]3C(CC(=O)Nc4cccnc4)[C@@H]3C2)n1` (some centres not stated), for which the INHIBITION stood at 30.9%. The result for `CN1CC(=O)N(c2cnn(C)c2)CC12CCN(CC1CC1)C2` (configuration not stated) reads 30.3%; that for `Cc1nn(C)c(N(C)C)c1CNCc1ccccc1CO`, 15.3%. As for `CS(=O)(=O)NCc1nnc2n1CCN(CC1CC1)C2`, the INHIBITION is reported as 39.2%. On to `CN(C)c1ccc(CNCc2ccc(N3CCOCC3)cc2)cn1`, for which the INHIBITION was -0.551%. The same measure for `CC1CN(C)CCN1C(=O)c1ccc(-n2cnnc2)cc1` (configuration not stated): 66.1%; for `COCCN1CCC2(CC1)CCN(Cc1ccccn1)CC2`: -67.6%. The result for `O=S(=O)(N1CCC(n2cccc2)CC1)N1CCCC1c1ccco1` (configuration not stated) reads 66.1%; that for `CC1CCN(CC(=O)NC2CCN(C(C)c3ccccc3)CC2)CC1` (configuration not stated), -1.845%. In the case of `Cc1cnc(N2CCC3(CCN(Cc4csc(C)n4)C3=O)C2)nc1` (configuration not stated), the INHIBITION was 34%. In the case of `CCc1nccn1CC(=O)N1C[C@@H]2CC[C@H]1CN(S(=O)(=O)N(C)C)C2`, the INHIBITION is 17%. Turning to `Cn1nccc1C1CCN(Cc2cnn(-c3ccccc3)n2)CC1`, the INHIBITION amounted to 81.2%. The same measure for `Cn1cc(CNCC2(O)CCCN(Cc3ccc(F)c(F)c3)C2=O)cn1` (configuration not stated): -34%. For `O=C(c1ccnc(C2CCNCC2)c1)N1CCCC(CO)C1` (configuration not stated), the INHIBITION was found to be 23.9%. `Cc1nc(CN2C[C@@H]3CN(c4ncc(F)cn4)C[C@@H]3C2=O)cs1`: the INHIBITION is 5.63%. With `c1cncc(N2CCCn3nnc(CN4CCOCC4)c3C2)c1`, the INHIBITION is on record as 7.67%. As to `CCn1cc(CN(C)S(=O)(=O)c2cnn(C)c2)cn1`, the INHIBITION is reported as 7.66%. For the compound `CCOCc1ccc(CNc2cncc(-n3cccn3)n2)cc1`, the INHIBITION is 80.6%. Consider `CC(NCc1ccccc1O)c1ccc(-n2ccnc2)cc1` (configuration not stated), for which the INHIBITION is listed as 61.9%. With `Cc1ccccc1CN(C)C(=O)CN1CCCCC1Cn1cncn1` (configuration not stated), the INHIBITION came to 81.2%. On to `COc1ccc(-c2csc3c2c(N)nc(=O)n3CC(N)=O)cc1`, for which the INHIBITION is given as 58.2%. The result for `CN(C)C(=O)[C@H]1C[C@H]2CN(S(=O)(=O)c3ccccc3)C[C@@H]1O2` reads 33.4%. As to `O=C(NCC1CCC1)c1cccc(CN2CCS(=O)(=O)CC2)c1`, the INHIBITION worked out at 33.4%. `Cc1ccc(N(CCC#N)C(=O)CCc2cccnc2)cc1C`: the INHIBITION amounted to 11.9%.

For the compound `Cc1ccccc1C1CCCN1C(=O)CN1CC2(CCNCC2)OC1=O` (configuration not stated), the INHIBITION is 50.1%. The same measure for `CN(C)S(=O)(=O)c1ccc(-c2nc(C#N)c(NC3CCCCC3)o2)o1`: 19.8%; for `CCCc1nc(CNCC2CCCN2c2cccnn2)no1` (configuration not stated): 59%; for `Cc1cn2nc(N3CCN(Cc4nc(C(C)C)no4)CC3)sc2n1`: 42%.

On to `CN(Cc1ccncc1)C1CC2(CCN(C(=O)c3ccnnc3)CC2)C1`, for which the INHIBITION is given as -5.63%. On to `CCc1nc(C2CCCN2C(=O)c2cc(C3CC3)[nH]n2)no1` (configuration not stated), for which the INHIBITION was 9.32%. On to `COc1cc(-c2cnnc(NCCSC)n2)cc(OC)c1OC`, for which the INHIBITION came out at 52.2%.

With `CC(O)CN1CCN(Cc2coc(-c3ccccc3)n2)CC1` (configuration not stated), the INHIBITION stood at 1.45%.

Turning to `COCC1COCCC12CCN(Cc1nccs1)CC2` (configuration not stated), the INHIBITION is 22.6%. With `CC(C)NC(=O)C1CN(C(=O)N2CCCC2)CC12CCOCC2` (configuration not stated), the INHIBITION is recorded as 22.7%. The same measure for `c1cc(C2CCN(Cc3nc(-c4ccsc4)no3)CC2)[nH]n1`: 8.12%; for `Cc1noc(C)c1S(=O)(=O)NC(=O)COc1ccc2c(c1)CCC2`: 45.3%; for `CS(=O)(=O)N1CCO[C@@H]2CCN(C(=O)c3cccs3)CC[C@H]21`: 31.9%. For the compound `CN(CC(=O)N1CCCC1c1noc(C2CC2)n1)Cc1ccccc1` (configuration not stated), the INHIBITION was 23.7%. For the compound `Cc1oc(-c2ccco2)nc1CN1CCCC(Cn2cncn2)C1` (configuration not stated), the INHIBITION amounted to -97.8%. Take `CC(C)NC(=O)NC[C@H]1OC[C@@H](NCc2cccs2)[C@@H]1O`: the INHIBITION stood at -13.4%. The same measure for `CCOC(=O)Cc1csc(NC(=O)c2ccc(=O)[nH]n2)n1`: 18.4%; for `CS(=O)(=O)c1cc(Cl)cnc1C1CCN(C(=O)C2CCCO2)CC1` (configuration not stated): 12.75%. For `Cc1nccn1-c1cccc(N2CCC(OCC3CCCCO3)CC2)n1` (configuration not stated), the INHIBITION was found to be 95.9%. With `Cc1cc(C(=O)N2CCOCC2c2nc(C)c[nH]2)nc(O)n1` (configuration not stated), the INHIBITION turned out to be 27.75%. With `CNC(=O)CN([C@H]1C[C@H]2CCOC[C@H]2C1)S(=O)(=O)c1ccccc1`, the INHIBITION was 19.2%.

Take `Cn1cc(CN2CCC[C@]3(C[C@@H](Oc4ncccc4F)CO3)C2)cn1`: the INHIBITION is reported as 35.5%.

In the case of `O=C(c1ccc(F)cc1)N1C[C@@H]2CCN(c3cccnc3)C[C@@H]2C1`, the INHIBITION stood at 43.9%. Turning to `COCCN(Cc1ccoc1)S(=O)(=O)c1ccc(F)c(C)c1`, the INHIBITION is 0.348%.

In the case of `O=S1(=O)[C@@H](c2ccccc2)[C@H](CO)CN1C1CC1`, the INHIBITION turned out to be -1.99%. For `CC(C)n1nc(Cn2cccc2)c2c1CN(Cc1ccoc1)C2`, the INHIBITION amounted to 54.1%. As for `Cc1cc(C)n(-c2cncc(N3CCN(C(=O)C(C)C)CC3)n2)n1`, the INHIBITION is given as 14%. Take `CCc1nc(CN2CCCC(Nc3ncnc4ccsc34)C2)no1` (configuration not stated): the INHIBITION was found to be 88.5%. `c1coc(CN2C[C@H](OCC3CCOCC3)[C@H]3COC[C@H]32)c1`: the INHIBITION was 21%.

`COc1ccc(C(=O)N(CCC#N)Cc2ccccn2)cc1`: the INHIBITION is reported as -1.37%. `N#Cc1c(F)cccc1Nc1cnn(CC(=O)N2CCOCC2)c1`: the INHIBITION is recorded as 19.2%. On to `COc1cccc(CN2CCCCCC2c2cccs2)c1O` (configuration not stated), for which the INHIBITION is listed as 33.2%.
